These results are taken from PubChem BioAssay.

The subject of experiment [1] is Hepatitis C virus NS3 helicase. Put plainly: HCV NS3 helicase inhibitors, primary screen, biochemical, fluorescence polarization, LOPAC1280 library (AID 687035; in the data active means inhibition above about 37%). The note with it: Purified HCV NS3 helicase, Cy5-dT15 ssDNA binding fluorescence polarization; stronger effect = higher value; concentration not given here.
The nature of experiment [2]: Cy5 fluorescence quenching or enhancement artefacts, artefact control for HCV NS3 helicase inhibitor project, biochemical, LOPAC1280 (AID 687037; call rule not given here). The following applies: Cy5-DNA-NS3h complex fluorescence interference counterscreen. A general note: A counterscreen serves to expose hits that act by an unwanted route or on another target.
The nature of experiment [3]: sensitizers of A549 cells to miR-34 induction, primary screen, imaging, A549 dox-inducible miR-34, nuclei and caspase counts (AID 1347080). The note with it: A549 miR-34 inducible, Hoechst nuclei count, 48 h.
Experiment [4] in a line: phospholipid biosynthesis inhibitors in animal cells, primary screen, cell-based, LOPAC library, screen 4 (AID 1347384; call rule not given here). The following applies: phospholipid biosynthesis inhibition screen, at 10 µM.
Experiment [5] can be described thus: survival rescue of mitochondrial mutant cells in low glucose, primary screen, MELAS cybrids, Rieske KO mouse fibroblasts, CellTiter-Glo (AID 1508586;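 active means mean z-score across replicates of 1.96 or higher in either the MELAS or the Rieske mutant cell line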;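 further: z relative to plate mean and SD of compound and empty wells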).
Experiment [6] is described as follows: viability rescue of complex I mutant cybrids, primary screen, cell-based, galactose medium, ATP luminescence (AID 1645843;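 active means z-score of at least 1.8 in each of two replicates, scored against plate mean and spread of sample wells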;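 further: positive z means more ATP and so rescue of galactose-driven cybrid death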). The note with it: complex I mutant cybrid cells, 72 h, stronger effect = higher value.
The nature of experiment [7]: hESC survival regulators, cell-based (AID 493140; call rule not given here;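 further: cells exposed to compounds for four days before counting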). The note with it: human embryonic stem cell survival screen; stronger effect = higher value.
Experiment [8] is described as follows: liver-stage malaria parasite growth inhibition, primary screen, cell-based, HepG2, luciferase luminescence, HepG2 viability (AID 624349; in the data active means parasite load remaining mostly below about 12%, no sharp cut-off; inactive means mostly above about 10%;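 further: 100% = mean of DMSO negative control wells on the same plate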). The note with it: P. berghei liver stage in HepG2, luciferase luminescence, concentration not given here; parasite load remaining: stronger effect = lower value; viability: measured here: HepG2 viability without parasites.
In experiment [9] the target is Mitogen-activated protein kinase 7 (Homo sapiens) (UniProt Q13164). Kind of experiment: ERK5 transactivation activators in reporter cells, primary screen, cell-based, HTS (AID 1508626;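 active means luciferase signal above three times the same-plate solvent-only control wells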;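 further: luciferase driven by Gal4-ERK5 fusion binding five Gal4 sites before minimal TATA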). The note with it: HeLa Gal4-ERK5 transactivation, 18 h, at 5 µM, stronger effect = higher value.
Sequence of Mitogen-activated protein kinase 7 (Homo sapiens) (Q13164 whole entry, looked up, the tested form may be a part): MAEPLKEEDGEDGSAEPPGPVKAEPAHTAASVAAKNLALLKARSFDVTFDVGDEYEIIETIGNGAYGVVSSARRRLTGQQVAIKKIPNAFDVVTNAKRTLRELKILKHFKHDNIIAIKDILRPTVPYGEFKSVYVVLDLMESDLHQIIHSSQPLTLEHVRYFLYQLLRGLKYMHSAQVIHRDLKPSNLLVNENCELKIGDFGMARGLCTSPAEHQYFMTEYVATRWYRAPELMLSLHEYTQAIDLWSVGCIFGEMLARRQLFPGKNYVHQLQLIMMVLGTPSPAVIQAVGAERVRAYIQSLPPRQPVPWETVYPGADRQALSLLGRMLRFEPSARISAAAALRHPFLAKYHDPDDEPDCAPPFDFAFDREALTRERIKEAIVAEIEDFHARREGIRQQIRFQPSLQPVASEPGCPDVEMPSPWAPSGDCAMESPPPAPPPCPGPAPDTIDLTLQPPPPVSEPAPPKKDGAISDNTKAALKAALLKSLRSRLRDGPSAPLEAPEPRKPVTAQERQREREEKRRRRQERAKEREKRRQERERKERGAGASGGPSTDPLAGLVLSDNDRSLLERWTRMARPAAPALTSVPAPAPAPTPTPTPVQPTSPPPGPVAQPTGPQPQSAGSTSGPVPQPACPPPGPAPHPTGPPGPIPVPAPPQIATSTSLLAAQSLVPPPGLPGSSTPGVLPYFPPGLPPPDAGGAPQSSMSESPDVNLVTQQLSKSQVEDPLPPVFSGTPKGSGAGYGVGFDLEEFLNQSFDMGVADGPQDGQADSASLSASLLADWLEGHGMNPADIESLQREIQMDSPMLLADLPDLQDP
The nature of experiment [10]: circadian clock period modulators, cell-based, LOPAC library, luminescence reporter (AID 2774; call rule not given here;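 further: values are relative to mean of DMSO wells on each plate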). The following applies: circadian reporter cells, at 7 µM, actives lie on both sides.
Setting [11] is: stronger effect = lower value, cell number ratio, induced over uninduced.
Where [12] appears, read: measured here: relative caspase fold change +Dox/-Dox.
The mark [13] stands for this setting: measured here: total cells with miR-34 induction, stronger effect = lower value.
The mark [14] stands for this setting: measured here: total cells without miR-34 induction.
The mark [15] stands for this setting: MELAS cybrid survival, CellTiter-Glo 48 h, stronger effect = higher value.
Setting [16] is: Rieske KO mouse fibroblast survival, CellTiter-Glo 72 h.

Values joined by “and” are separate entries in the source; they are usually repeats but may differ in a detail not shown here. Identical values can stand only once. Active and inactive are the calls of the source.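 How the source made its calls, unless noted: active means compounds whose cell count with miR-34 switched on is under 0.7 times the count with it off; inactive means the rest.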

As a reminder, the inhibition is the drop in the measured response relative to a control, in per cent. With `Cc1nn(-c2ccccc2)c(C)c1C=NN1CCN(Cc2ccccc2)CC1`, the inhibition in experiment [1] was -4% (inactive). The fluorescence ratio (interference) in experiment [2] is 1 (inactive). In addition, the fold change in experiment [3] (setting [11]) was 0.991 (inactive) and 0.89 (inactive); in experiment [3] (setting [12]), 1.98 and 0.283. Also, the cell count is 8530 and 7580 in experiment [3] (setting [13]); 8610 and 8510 in [3] (setting [14]). For the same molecule, the outcome in [4] was inactive. In addition, the z-score is 1.46 (inactive) in experiment [5] (setting [15]), -0.978 in experiment [5] (setting [16]) and -0.13 (inactive) in experiment [6].
In general, viability refers to a read-out of living cells in per cent, often relative to untreated cells. Turning to `CCCCC[C@H](O)/C=C/[C@@H]1[C@@H](C/C=C\CCCC(=O)O)[C@@H](O)C[C@H]1O`, in experiment [7], the survival was 95.3 (inactive). Also, the parasite load remaining in experiment [8] was 32.1% (inactive). The viability in experiment [8] was found to be 102%. Besides, the z-score was -0.59 (inactive) in experiment [5] (setting [15]), -0.344 in experiment [5] (setting [16]) and 0.625 (inactive) in [6].
For `N[C@@H](Cn1ccc(=O)c(O)c1)C(=O)O`, the parasite load remaining in [8] is 61.9% (inactive). Besides, the viability in experiment [8] was determined as 117%. Besides, the inhibition in experiment [1] was -3% (inactive). Moreover, the fluorescence ratio (interference) in experiment [2] was 1 (inactive). In addition, the fold change in experiment [3] (setting [11]) was 1.03 (inactive) and 0.872 (inactive); in experiment [3] (setting [12]) it was 1.54 and 1.46. Moreover, the cell count is 10200 and 9120 in [3] (setting [13]); 9910 and 10400 in experiment [3] (setting [14]). For the same molecule, the result in experiment [4] was inactive. For the same molecule, in experiment [9], the luciferase signal was 68 AU (inactive). In [6], the z-score is 0.455 (inactive).
On to `O=C(O)C=Cc1ccc(Cn2ccnc2)cc1`, for which the fold change in experiment [3] (setting [11]) is 0.955 (inactive) and 0.883 (inactive) and 0.902 (inactive); in [3] (setting [12]) it was 1.3 and 1.43 and 0.779. The cell count is 9560 and 7820 and 10000 in experiment [3] (setting [13]); 10000 and 8860 and 11100 in experiment [3] (setting [14]). In addition, the z-score in experiment [5] (setting [15]) is -0.304 (inactive) and -0.385 (inactive); in experiment [5] (setting [16]) it was 0.761 and 0.973; in [6], 0.575 (inactive).
Take `C[C@H]1[C@H](NC(=O)/C(=N\OC(C)(C)C(=O)O)c2csc(N)n2)C(=O)N1S(=O)(=O)O`: in [7], the survival was 21.6 (inactive). Also, the parasite load remaining in experiment [8] was 29.2% (inactive) and 123% (inactive) and 17.7% (inactive). Moreover, the viability in experiment [8] is 47.3% and 89% and 68%. For the same molecule, the fold change in [3] (setting [11]) was 0.907 (inactive) and 0.865 (inactive); in experiment [3] (setting [12]), 1.09 and 1.14. Besides, the cell count in [3] (setting [13]) is 8940 and 9450; in [3] (setting [14]) it was 9850 and 10900. In addition, the z-score is 0.296 (inactive) and 0.337 (inactive) in experiment [5] (setting [15]); 0.0689 and -0.343 in [5] (setting [16]); 0.06 (inactive) in experiment [6].
Regarding `CC(C)(C)NCC(O)COc1nsnc1N1CCOCC1` (configuration not stated), the period change in experiment [10] was -0.09 h (inactive). In addition, the inhibition in experiment [1] was -2% (inactive). Besides, the fluorescence ratio (interference) in [2] is 1 (inactive). Moreover, the fold change in experiment [3] (setting [11]) is 0.926 (inactive) and 0.855 (inactive); in experiment [3] (setting [12]), 1.26 and 0.99. Further, the cell count was 9690 and 8250 in experiment [3] (setting [13]); 10500 and 9640 in [3] (setting [14]). Also, in experiment [4], the molecule was classed as inactive. Besides, the figures for the z-score in experiment [5] (setting [15]), in experiment [5] (setting [16]) and in experiment [6] were -0.232 (inactive), -0.152 and 0.22 (inactive), respectively.
With `COc1cc(CNC(=O)CCCCCCC(C)C)ccc1O`, in experiment [10], the period change was 0.135 h (inactive). In experiment [1], the inhibition is -5% (inactive). The fluorescence ratio (interference) in [2] is 1 (inactive). Further, the fold change is 1.08 (inactive) and 1.04 (inactive) in [3] (setting [11]); 0.866 and 1.07 in [3] (setting [12]). For the same molecule, the cell count in experiment [3] (setting [13]) was 10600 and 5720; in [3] (setting [14]), 9840 and 5480. Besides, in [4], the outcome was inactive. The z-score in [6] was -0.085 (inactive).
As to `CN(CC=CC#CC(C)(C)C)Cc1cccc2ccccc12`, the fold change in experiment [3] (setting [11]) is 0.964 (inactive) and 0.918 (inactive) and 0.968 (inactive); in experiment [3] (setting [12]), 2.12 and 1.02 and 0.751. For the same molecule, the cell count in experiment [3] (setting [13]) is 9310 and 7680 and 9620; in experiment [3] (setting [14]), 9660 and 8370 and 9940. Also, the z-score in experiment [5] (setting [15]) is -0.142 (inactive) and -0.315 (inactive); in experiment [5] (setting [16]) it was -0.993 and 0.763; in experiment [6], -1.88 (inactive).
For `CNC(=O)[C@H]1O[C@@H](n2cnc3c(NCc4cccc(I)c4)ncnc32)C(O)[C@H]1O` (some centres not stated), the period change in [10] is -0.015 h (inactive). Moreover, the inhibition in [1] is -2% (inactive). In addition, in experiment [2], the fluorescence ratio (interference) was 0.9 (inactive). In addition, the fold change in experiment [3] (setting [11]) was 1.05 (inactive) and 1.03 (inactive); in experiment [3] (setting [12]), 0.68 and 1.21. Also, the cell count is 10000 and 5680 in [3] (setting [13]); 9560 and 5540 in experiment [3] (setting [14]). Also, the molecule was classed as inactive in [4]. In addition, in [6], the z-score was 2.43 (active).
Regarding `CN(C)S(=O)(=O)c1ccc2c(c1)/C(=C/c1cc3c([nH]1)CCCC3)C(=O)N2`, the period change in experiment [10] was -0.01 h (inactive). Further, in [8], the parasite load remaining was 43.1% (inactive). Also, the viability in experiment [8] turned out to be 152%. In addition, the inhibition in [1] is -2% (inactive). For the same molecule, in [2], the fluorescence ratio (interference) was 1 (inactive). Besides, the fold change in experiment [3] (setting [11]) is 0.998 (inactive) and 0.964 (inactive); in experiment [3] (setting [12]) it was 1 and 1.24. The cell count in experiment [3] (setting [13]) was 3800 and 4420; in [3] (setting [14]) it was 3810 and 4590. The call in experiment [4] was active. Further, the z-score in experiment [6] was 1 (inactive).
`O=c1onc2n1-c1cc(Br)ccc1OC2`: in [10], the period change is 0.015 h (inactive). Also, the inhibition in [1] is -4% (inactive). The fluorescence ratio (interference) in [2] is 1 (inactive). Also, the fold change in experiment [3] (setting [11]) is 1.09 (inactive) and 0.947 (inactive); in experiment [3] (setting [12]), 1.04 and 0.916. The cell count in [3] (setting [13]) was 11200 and 5950; in [3] (setting [14]), 10300 and 6280. Besides, the molecule was classed as inactive in experiment [4]. Also, the z-score in experiment [6] was 0.095 (inactive).
Consider `CCCC1CC(C(=O)NC(C(C)Cl)C2OC(SC)C(O)C(O)C2O)N(C)C1` (configuration not stated), for which the fold change in experiment [3] (setting [11]) is 0.887 (inactive) and 0.926 (inactive) and 0.928 (inactive); in [3] (setting [12]), 0.463 and 0.824 and 1.2. In addition, the cell count in [3] (setting [13]) was 8440 and 7670 and 9370; in experiment [3] (setting [14]), 9520 and 8280 and 10100. Besides, the z-score in experiment [5] (setting [15]) was 0.443 (inactive) and -0.35 (inactive) and -0.364 (inactive); in [5] (setting [16]) it was -0.229 and -0.0713 and 0.118; in experiment [6] it was -0.495 (inactive).
